# Test results from PubChem BioAssay AID1866 (The Scripps Research Institute Molecular Screening Center, 2009).
# In all, about 1,300 compounds went through this assay and about 40 (3%) were called active. These entries were drawn from the full list. A number with no mark means an inactive call.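 The calls were made as follows: active = inhibition above that campaign's mean inhibition plus 3 SD (cut at about 0.46% in these data); inactive = the rest.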
# Target: Beta-lactamase TEM (Escherichia coli) (UniProt P62593)
# Sequence (P62593 whole entry, looked up): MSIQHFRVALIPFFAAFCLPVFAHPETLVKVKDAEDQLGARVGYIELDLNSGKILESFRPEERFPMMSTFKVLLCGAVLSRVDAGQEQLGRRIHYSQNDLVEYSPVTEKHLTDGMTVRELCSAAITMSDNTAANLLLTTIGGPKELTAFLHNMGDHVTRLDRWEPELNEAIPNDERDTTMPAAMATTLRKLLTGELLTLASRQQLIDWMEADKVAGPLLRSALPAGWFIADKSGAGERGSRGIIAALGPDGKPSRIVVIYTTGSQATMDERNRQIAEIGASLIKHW
# Assay: inhibition of purified E. coli TEM-1 enzyme – biochemical, epi-absorbance, HTS, counter-screen for VIM-2 inhibitor project (AID 1866);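 also: 0% = TEM-1 with DMSO and 100% = TEM-1 with 100 µM potassium clavulanate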
# Conditions: Purified TEM-1, nitrocefin hydrolysis, epi-absorbance fluorescence; at 5.6 µM; active compounds read high
row,SMILES,inhibition [%]
1,COc1ccc(CCn2c(=N)c(C(=O)NCC3CCCO3)cc3c(=O)n4cccc(C)c4nc32)cc1OC (configuration not stated),-5.02
2,Cc1nc2ccccc2c2oc(C(=O)NCCCN3CCC(C)CC3)cc12,-6.75
3,CNC(=O)c1ccsc1NC(=O)c1ccc(S(=O)(=O)N2CCOCC2)cc1,-7.75
4,Fc1ccc(-c2ccc(CNCc3ccccn3)o2)cc1Cl,-5.72
5,CCN(CC)c1ccc2cc(C(N)=O)/c(=N\NC(=O)c3ccncc3)oc2c1,-8.43
6,O=C(COc1cc2oc(=O)c3c(c2cc1Cl)CCC3)NCCCN1CCOCC1,-0.53
7,CCN1CCN(CCNC(=O)c2ccc3c(c2)NC(=O)/C(=C\c2ccc(OC)c(OC)c2)S3)CC1,-9.31
8,COc1ccc(-c2nn3c(-c4ccccc4)nnc3s2)cc1OC,-11.4
9,CCOC(=O)N1CCN(C(=O)C2CCN(c3ncnc4c3sc3cccc(F)c34)CC2)CC1,-5.6
10,CCN(CC)CCOc1ccc2c(c1)C(=NNC(=O)c1ccccn1)c1cc(OCCN(CC)CC)ccc1-2,-8.91
11,COc1ccc(Nc2cc(C)nc(-n3nc(C)cc3C)n2)cc1,-7.46
12,NC(=O)C1CCN(C(=O)COc2ccc3c4c(c(=O)oc3c2)CCC4)CC1,-5.63
13,Cn1c(-c2sccc2OCc2cccc(C(F)(F)F)c2)n[nH]c1=S,-7.73
14,CCOc1cc(/C=C2\SC(N3CCCCC3)=NC2=O)ccc1O,-8.67
15,COC(=O)c1c(NC(=O)c2ccc(S(=O)(=O)N3CCOCC3)cc2)sc2c1CCN(C(C)C)C2,-6.47
16,Cc1ccc(Cl)cc1-c1ccc(/C=N/n2cnnc2)o1,-6.18
17,CCN1CCCC1CNC(=O)c1cc2c(=O)n(C)c3ccccc3c2n1C (configuration not stated),-6.31
18,COc1ccc(Cc2nnc(NS(=O)(=O)Cc3ccccc3)s2)cc1,-3.28
19,Cc1cc(NCc2ccco2)n2c(nc3ccccc32)c1C#N,-6.6
20,CC(=O)c1ccc(-c2ccc(Cn3c(C)nc4cc(N)c(C)nc43)cc2)cc1,-6.56
21,CC(NS(=O)(=O)c1ccccc1)c1n[nH]c(=S)n1-c1ccccc1 (configuration not stated),-5.56
22,O=C1Nc2cc(C(=O)N3CCC(N4CCCCC4)CC3)ccc2S/C1=C\c1ccccc1,-5.79
23,CCc1cc(=O)oc2cc(C)cc(OCC(=O)N3CCC[C@@H]3C(=O)O)c12,-5.9
24,O=C(NC(=S)Nc1ccccc1C(=O)O)c1ccc(-c2ccc(Br)cc2)o1,-8.31
25,CN(C)CCNc1ccc(-c2n[nH]c(=O)c3ccccc23)cc1[N+](=O)[O-],-7.17
26,Cc1cc(-c2ccc(/C=N/n3cnnc3)o2)c([N+](=O)[O-])cc1C,-5.24

row,SMILES,inhibition [%]
1,C=CCn1c(-c2ccccc2OCC)n[nH]c1=S,-3.6
2,CC(C)(C)CC(=O)Nc1nnc(SCC(=O)NCc2cccs2)s1,-5.92
3,CCOc1cc(/C=C2\SC(N3CCCC(C)C3)=NC2=O)ccc1O (configuration not stated),-1.56
4,O=c1[nH]c(-c2ccccc2)c(-c2ccccc2)[nH]1,-4.67
5,COc1nc(N=C(N)N)nc2c(C)cccc12,-4.69
6,CN1CCN(c2ccc(NC(=O)c3ccc4c(c3)[nH]c(=O)n4Cc3ccc(F)cc3)cc2)CC1,-7.55
7,CC1CCCC(C)N1CCCNC(=O)c1cc2c(=O)n(C)c3ccccc3c2n1C (configuration not stated),-6.6
8,Cn1c2ccccc2c(=O)c2c(O)cccc21,-0.94
9,CCCc1ccc(OCCNC(=O)c2ccco2)cc1,-6.4
10,COC(=O)c1ccc(-c2noc(CN(Cc3ccccn3)CC3CCCO3)n2)cc1 (configuration not stated),-7.22
11,COc1cc(/C=N/Nc2nn3cnnc3c3ccccc23)cc(OC)c1OC,-3.82
12,COc1cc(NC(=O)C2=C(C)OCCS2)c(Cl)cc1C(=O)NCCN1CCN(C)CC1,-9.7
13,Nc1nnc2c(C(F)(F)F)nc3ccccc3n12,-1.12
14,Cc1cc(C)c2nc3nc(C)cc(C)c3c(N)c2c1,-4.56
15,CCC1CCCCN1CCCNC(=O)c1cc2c(Cl)nc3ccccc3c2s1 (configuration not stated),-6.12
16,Clc1cc(-c2ccc(/C=N/n3cnnc3)o2)ccc1Br,-5.72
17,CCN1CCN(C(=O)Cn2nc(C)n3c(cc4c(OC)cccc43)c2=O)CC1,-7.04
18,Cn1c(=O)c2c(nc(N3CCOCC3)n2CCNC2=NCCC2)n(C)c1=O,-4.49
19,COc1ccc(/C=N/N(C)C2=NS(=O)(=O)c3ccccc32)cc1OC,-6.76
20,COc1cc(-c2nn3c(-c4cccc(C)c4)nnc3s2)cc(OC)c1OC,-6.23
21,Cc1cccn2c(=O)c(C=O)c(Nc3ccc(S(N)(=O)=O)cc3)nc12,-4.52
22,O=C(NCCCN1CCOCC1)c1cnn2c(-c3ccccc3)cc(-c3ccccc3)nc12,-5.7
23,CCOCCCNc1c(CC)c(C)c(C#N)c2nc3ccccc3n12,-5.82
24,Cc1ccc2nc(C)c3c(c2c1)N(c1ccccc1)CC3,-5.53
25,Nc1cccc2c1C(=O)N(Cc1nnc(-c3ccccc3Br)o1)C2=O,-0.93
26,Cc1cc([N+](=O)[O-])c(-c2ccc(/C=N/n3cnnc3)o2)cc1Cl,-6.25
